Bioassay records from PubChem BioAssay.
TR SRC2 fluor cs: Texas Red fluorescence interference in TRb-SRC2 counter-screen; TRb/SRC2 Texas Red total fluorescence interference; Potency, µM (doses to about 106 µM); 280,000 tested, 0.29% active; active means well fitted curve in either direction with a large enough effect; inconclusive means small, poorly fitted or top-dose-only effect
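Human TRβ ligand-binding domain (0.6 uM) and Texas Red SRC2 peptide (20 nM) in Tris buffer with 1 uM T3 and 5% DMSO were incubated with pinned compound for 5 hr at ambient temperature. Total fluorescence was computed as S + 2P (555/632 nm).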
TRb-SRC2 inh: disrupts binding of human TR beta to SRC2 | TRbeta-SRC2 peptide binding, fluorescence polarization; receptor liganded with 1 µM T3 | Potency, µM (titrated, usually from 106 µM), most hits filed as inhibitors | 280,000 tested, 0.065% active; further: nearly all actives have a fitted effect of over 50% in size
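Fluorescence polarization of 20 nM Texas Red SRC2 peptide (20-aa NR interaction domain) bound to 0.6 uM human TRb ligand-binding domain, with 1 uM T3, after 5 hr at ambient temperature; inhibition seen as decreased polarization.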
RECQ1 inh-1: inhibitors of human RECQ1 DNA helicase; Potency, µM (series often up to 57.3 µM), most hits filed as inhibitors; P46063; 240,000 tested, 0.54% active; AID 2549; RECQ1 DNA unwinding, red fluorescence kinetic read; further: nearly all actives have a fitted effect of over 30% in size
Target sequence (P46063 whole entry, looked up): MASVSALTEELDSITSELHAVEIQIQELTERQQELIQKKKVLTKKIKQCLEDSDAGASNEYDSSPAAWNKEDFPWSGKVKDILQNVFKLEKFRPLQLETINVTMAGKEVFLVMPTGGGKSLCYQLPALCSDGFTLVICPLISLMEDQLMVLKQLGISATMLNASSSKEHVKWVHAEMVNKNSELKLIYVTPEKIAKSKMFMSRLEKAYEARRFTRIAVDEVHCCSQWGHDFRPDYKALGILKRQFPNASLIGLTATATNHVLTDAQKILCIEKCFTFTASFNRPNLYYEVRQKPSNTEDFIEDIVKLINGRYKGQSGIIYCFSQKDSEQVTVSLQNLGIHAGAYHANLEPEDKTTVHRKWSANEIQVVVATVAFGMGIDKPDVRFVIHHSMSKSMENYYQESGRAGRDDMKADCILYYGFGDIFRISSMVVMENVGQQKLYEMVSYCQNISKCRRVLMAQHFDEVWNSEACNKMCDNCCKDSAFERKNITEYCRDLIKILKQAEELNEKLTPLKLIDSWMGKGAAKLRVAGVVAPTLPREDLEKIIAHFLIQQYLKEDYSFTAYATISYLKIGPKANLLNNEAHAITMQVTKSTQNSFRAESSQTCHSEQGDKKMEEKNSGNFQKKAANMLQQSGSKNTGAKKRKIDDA
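RECQ1T1 50 nM; forked duplex (20 bp + 30-nt ss tails) 200 nM, ATP 2 mM final; pH 8.0, 2 mM MgCl2, 2.5 ug/ml poly(dI-dC); 15 min compound preincubation; discontinuous kinetic read over 2 h at RT.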
BLM inh: blocks DNA unwinding by human BLM helicase; P54132; recombinant BLM DNA unwinding, fluorescence dequenching; Potency, µM (doses to about 56.1 µM), most hits filed as inhibitors; 350,000 tested, 0.2% active; further: nearly all actives have a fitted effect of over 35% in size
RECQ1 inh conf: confirmation of human RECQ1 helicase inhibitors | 610 tested, 28% active | Potency, µM (top dose mostly 229 µM), actives largely listed as inhibitors | AID 2708 | shares compounds with RECQ1 inh-1 | RECQ1 helicase DNA unwinding, fluorescence; further: nearly all actives have a fitted effect of over 45% in size
ADP FP counter: displaces ADP in a fluorescence polarization counter-screen for RECQ1 hits. shares compounds with RECQ1 inh-1. ADP fluorescence polarization displacement counterscreen. Potency, µM (titrated, usually from 228 µM), actives largely listed as inhibitors. 530 tested, 27% active; further: nearly all actives have a fitted effect of over 45% in size
RECQ1 inh-2: RECQ1 helicase inhibition confirmed, round 2; 1,100 tested, 15% active; Potency, µM (doses to about 119 µM), most hits filed as inhibitors; shares compounds with RECQ1 inh-1; recombinant RECQ1 DNA unwinding, red fluorescence; AID 504841; further: nearly all actives have a fitted effect of over 50% in size
Large screens that a line does not name were inactive (follow-up assays come after a bar, where shown). This is a sample that favours compounds with a hit; in the whole collection about 0.64% have one here. Unless noted, the call rests on the fitted dose curve; in most records, active means well fitted curve in the direction sought with a large enough effect; inconclusive means small, poorly fitted or top-dose-only effect, or another doubt; inactive means no such curve, though single readings can be large; an effect the other way counts as inactive or inconclusive.

Cc1ccc(N2CC(C(=O)NCc3ccc(C)n3C)CC2=O)cc1 (centres undefined)	RECQ1 inh-1 inconclusive | RECQ1 inh-2 inactive
CCN(CC)C(=O)C1CCCN(c2ncnc3c2nc2n3CCCCC2)C1 (centres undefined)	none (no result: RECQ1 inh-1)
CC(Cc1ccc(O)c(O)c1)C(C)Cc1ccc(O)c(O)c1 (centres undefined)	RECQ1 inh-1 2.2µM | RECQ1 inh conf 45µM | ADP FP counter 8.9µM
COc1ccc(-c2cn3nc(N4CCCC(C(=O)NCc5ccc(Cl)cc5)C4)sc3n2)cc1 (centres undefined)	none (no result: RECQ1 inh-1)
CCN(CC)c1ccc(/C=N/OCC(=O)Nc2cccc(C)c2)cc1	RECQ1 inh-1 inconclusive | RECQ1 inh-2 56µM
COc1ccc(S(=O)(=O)NCCCCCC(=O)O)cc1C(=O)O	none | RECQ1 inh conf inactive | ADP FP counter inactive
Cc1c(C(=O)N(Cc2ccccc2F)C2CCS(=O)(=O)C2)oc2ccccc12 (centres undefined)	none (no result: RECQ1 inh-1)
C=C1CC2C(=O)N(Cc3cc(OC)ccc3OC)C(C(=O)OCC)C1N2C (centres undefined)	none
CCc1nnc(NS(=O)(=O)c2ccc(NC(=S)NC(=O)/C=C/c3ccc(OC)cc3)cc2)s1	BLM inh inconclusive
O=c1[nH]c2cc3c(cc2cc1CN(Cc1ccccc1)Cc1nnnn1Cc1ccco1)OCCO3	RECQ1 inh-1 inconclusive
CCOc1cc(C(N)=O)cc(Cl)c1OCc1ccccc1	none
CN(O)/C=C/C(=O)c1ccc(Br)cc1	none
CCCCn1c2ccccc2c2nnc(SCC(=O)Nc3ccc(NC(C)=O)cc3)nc21	none (no result: RECQ1 inh-1)
Cc1ccc(NC(=O)c2cn3c4c(ccc(Cl)c4c2=O)OC(C)C3)c(C)c1 (centres undefined)	none (no result: RECQ1 inh-1)
O=C(NCc1ccccn1)C1CCN(S(=O)(=O)c2cc(Cl)ccc2Cl)CC1	RECQ1 inh-1 inconclusive | RECQ1 inh-2 inactive
Cc1cc(C)c(Nc2cc(S(=O)(=O)O)c(N)c3c2C(=O)c2ccccc2C3=O)c(C)c1	TRb-SRC2 inh 45µM, RECQ1 inh-1 inconclusive | RECQ1 inh-2 32µM
O=S(=O)(Nc1nc(-c2sccc2Cl)cs1)c1cc(Cl)ccc1Cl	RECQ1 inh-1 inconclusive | RECQ1 inh-2 inconclusive
CC1CCCCC1NC(=O)COC(=O)c1c2c(nc3ccccc13)/C(=C/c1ccco1)CC2 (centres undefined)	TR SRC2 fluor cs inconclusive, RECQ1 inh-1 13µM, BLM inh inconclusive | RECQ1 inh conf inactive | RECQ1 inh-2 inconclusive
O=C1c2cccc3cc([N+](=O)[O-])cc(c23)C(=O)N1CCN1CCCC1	RECQ1 inh-1 inconclusive | RECQ1 inh-2 25µM
O=C(Nc1cc2c(oc1=O)CCCC2=O)c1ccc(Cl)cc1	RECQ1 inh-1 14µM, BLM inh inconclusive | RECQ1 inh conf 14µM | ADP FP counter inconclusive
CCn1cc(C(=O)OCC(=O)Nc2c(C)n(C)n(-c3ccccc3)c2=O)c(=O)c2ccc(C)nc21	none | RECQ1 inh conf inactive | ADP FP counter inconclusive
Cc1cc(C)n2nc(C(=O)OCC(=O)c3cc(C)n(CC4CCCO4)c3C)nc2n1 (centres undefined)	none
O=C(O)Cn1cccc1C(=O)c1ccccc1	RECQ1 inh-1 inconclusive | RECQ1 inh-2 inactive
CCOc1ccc(-c2ccc(NS(=O)(=O)c3cc(C)c(C)cc3C)cc2)nn1	none (no result: RECQ1 inh-1)
Cc1cccc(-n2cnc3c(c2=O)c2nc4ccccc4nc2n3Cc2ccco2)c1	none
Cc1cccc(N=C2NC(=O)/C(=C/C=C/c3ccco3)S2)c1C	BLM inh inconclusive
NN(c1ccccc1)c1ccccc1	none (no result: RECQ1 inh-1, BLM inh)
O=C(N/N=C/c1ccc(O)c(O)c1)c1ccc(CSc2cccc3cccnc23)cc1	RECQ1 inh-1 11µM | RECQ1 inh conf inactive | ADP FP counter inactive
CC(C)(C)c1ccc(C(=O)NNc2cc(N3CCOCC3)nc(N3CCOCC3)n2)cc1	none
N[C@@H]1[C@@H](O)[C@H](O)[C@@H](CO)O[C@H]1O	none (no result: RECQ1 inh-1, BLM inh)
CCCCOC(=O)CC(CC(=O)OCCCC)(OC(C)=O)C(=O)OCCCC	none (no result: RECQ1 inh-1, BLM inh)
Cc1ccc(C(=O)c2c(C)oc3c2C(=O)C(=O)c2ccccc2-3)cc1	TRb-SRC2 inh inconclusive, RECQ1 inh-1 inconclusive | RECQ1 inh-2 56µM
O=C(/C=C/C(=O)Oc1ccccc1C(=O)O)Oc1ccccc1C(=O)O	none
CC(C)(O)C#CC#CCN1CCOCC1	RECQ1 inh-1 inconclusive | RECQ1 inh-2 inactive
O=C(NC(=S)Nc1cccc(S(=O)(=O)NC2=NCCC2)c1)c1cc(-c2ccco2)nc2ccccc12	BLM inh inconclusive
COn1c(SCc2cccc(Cl)c2)nc2ccccc2c1=O	RECQ1 inh-1 7.1µM | RECQ1 inh conf inactive | ADP FP counter inconclusive | RECQ1 inh-2 inactive
Cc1ccc2nc(/C(C#N)=C/c3cccc(Br)c3)[nH]c2c1	none (no result: RECQ1 inh-1)
Cc1cc(C(=O)CSc2nnc(-c3cccnc3)n2-c2ccccc2F)c(C)n1CC1CCCO1 (centres undefined)	RECQ1 inh-1 35µM | RECQ1 inh-2 inactive
O=c1[nH]c2ccc(NCc3ccccc3F)cc2[nH]1	none (no result: RECQ1 inh-1)
N[C@@H](Cc1ccc(O)c(O)c1)C(=O)O	RECQ1 inh-1 13µM | RECQ1 inh conf inactive | ADP FP counter 2.2µM
CCOC(=O)Cc1ccc(NC(=O)NC(C)c2c(-n3cccc3)sc(C)c2C)cc1 (centres undefined)	none (no result: RECQ1 inh-1)
O=C(O)CCSc1nnc(COc2ccc([N+](=O)[O-])cc2)n1-c1ccccc1	none | RECQ1 inh conf inactive | ADP FP counter inactive
CCc1ccc2[nH]c(=O)c(CN(Cc3ccccc3)Cc3nnnn3Cc3ccco3)cc2c1	RECQ1 inh-1 32µM | RECQ1 inh-2 inactive
Cc1cc(C)n2c(SCC(=O)Nc3c(C)n(C)n(-c4ccccc4)c3=O)nnc2n1	none | RECQ1 inh conf inactive | ADP FP counter inactive
COc1cc(C2CC(=O)N3CN(Cc4ccco4)CSC3=C2C#N)ccc1OCc1ccccc1 (centres undefined)	RECQ1 inh-1 inconclusive | RECQ1 inh-2 inactive
CN(C)c1ccc(N2C(=O)CSC2=S)cc1	RECQ1 inh-1 inconclusive | RECQ1 inh-2 inactive
CCCCN(C)C(=O)c1ccc2c(c1)N(Cc1cccc(Cl)c1)C(=O)c1ccccc1S2=O (centres undefined)	none (no result: RECQ1 inh-1)
COc1ccc(-c2nnn3c2nc(NCCc2ccc(OC)c(OC)c2)c2ccccc23)cc1	none (no result: RECQ1 inh-1)
COCCOC(=O)c1c(NC(=O)CN2CCc3ccccc32)sc(C(N)=O)c1C	RECQ1 inh-1 20µM | RECQ1 inh-2 inactive
